Measurements taken from the supplement of paper PMC7156485.
± gives the standard deviation of the averaged measurements.

Key:
Details in all cases: concentration: 10 µM; 24 h
HCC1569 [1] = assay: cell number relative to DMSO (% of DMSO); higher = more cells (less growth inhibition / toxicity)
Summary of the method: (§1)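 Using 384-well plates with 800 cells per well in RPMI plus 10% FBS, HCC1569 and TDF cells were exposed to compounds at 10 µM, in triplicate, for 24 h at 37 °C. Imaging of six fields per well at ×10 followed H1.0 and DAPI staining. The reported quantity, H1.0 nuclear intensity or cell number, is a median of replicates given as percent of the plate control, and HCC1569 values were smoothed for positional effects.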

TDF [2] = assay: as above
Summary of the method: as §1

TDF [3] = assay: H1.0 immunofluorescence intensity relative to DMSO (% of DMSO); higher = stronger H1.0 induction, active = 120 or more
Summary of the method: as §1

HCC1569 [4] = assay: H1.0 immunofluorescence intensity relative to DMSO (% of DMSO); higher = stronger H1.0 induction, active = 140 or more
Summary of the method: as §1
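Wherever H1.0 immunofluorescence intensity relative to DMSO is given: TDF is a line of transformed human dermal fibroblasts of mesenchymal origin.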
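Wherever cell number relative to DMSO is given: TDF denotes transformed human dermal fibroblasts of mesenchymal origin.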

Row | SMILES | cell number (HCC1569 [1]) | cell number (TDF [2]) | H1.0 immunofluorescence intensity (TDF [3]) | H1.0 immunofluorescence intensity (HCC1569 [4])
1 | O=C1CC(c2ccc(O)cc2)Oc2cc(OC3OC(CO)C(O)C(O)C3O)cc(O)c21 (configuration not stated) [Narigenin-7-O-glucoside] | 101 | 103 | 97.8 (inactive) | 86.5 (inactive)
2 | CCCCCCC=CCCCCCCCC(=O)O [9(Z)-Hexadecenoic acid] | 98.8 | 104 | 97.9 (inactive) | 101 (inactive)
3 | CC(C)(C(=O)O)c1ccc(C(O)CCCN2CCC(C(O)(c3ccccc3)c3ccccc3)CC2)cc1.Cl (configuration not stated) [Fexofenadine hydrochloride] | 105 | 111 | 91.2 (inactive) | 90.5 (inactive)
4 | C[n+]1ccccc1CC(=O)c1ccc(Br)cc1.[I-] [2-[2-(4-bromophenyl)-2-oxoethyl]-1-methylpyridinium iodide] | 98.7 | 87.6 | 96.4 (inactive) | 97.5 (inactive)
5 | COc1cc2ncn(-c3cc(OCc4ccc(S(C)(=O)=O)cc4)c(C(N)=O)s3)c2cc1OC [Polo-like Kinase Inhibitor I] | 104 | 96.2 | 92.8 (inactive) | 112 (inactive)
6 | COC(=O)[C@H](Cc1ccc([N+](=O)[O-])cc1)NC(=O)c1cccc2ccccc12 [methyl (2S)-2-(1-naphthoylamino)-3-(4-nitrophenyl)propanoate] | 92.4 | 95 | 100 (inactive) | 101 (inactive)
7 | Nc1ccc(CCNc2ncnc3c2ncn3C2OC(CO)C(O)C2O)cc1 (configuration not stated) [N6-2-(4-Aminophenyl)ethyladenosine] | 101 | 109 | 85.9 (inactive) | 94 (inactive)
8 | Nc1ncnc2c1nc(Br)n2C1OC2COP(=O)([O-])OC2C1O.[Na+] (configuration not stated) [8-Bromo-cAMP sodium] | 104 | 110 | 95.5 (inactive) | 90.3 (inactive)
9 | Cc1scc2c1N(C(=O)CN1CCN(C)CC1)c1ccccc1NC2=O.Cl.Cl [Telenzepine dihydrochloride] | 107 | 94 | 99.8 (inactive) | 104 (inactive)
10 | CC(N)(Cc1ccc(O)c(O)c1)C(=O)O (racemic) | 101 | 101 | 90.9 (inactive) | 98.2 (inactive)
11 | CCCOc1ccc(C=C2SC(=O)NC2=O)cc1 [PIM1/2 Kinase Inhibitor VI] | 106 | 110 | 103 (inactive) | 98.1 (inactive)
12 | NCC1OC(OC2C(N)CC(N)C(OC3OC(CO)C(O)C(N)C3O)C2O)C(O)C(O)C1O.O=S(=O)(O)O (configuration not stated) [Kanamycin sulfate] | 99.5 | 106 | 99.3 (inactive) | 90.1 (inactive)
13 | CC(N)=NCc1cccc(CN)c1.Cl.Cl [1400W dihydrochloride] | 101 | 119 | 90.6 (inactive) | 109 (inactive)
14 | CCc1nc(-c2cccc(C)c2)c(-c2ccnc(NC(=O)c3ccccc3)c2)s1 | 88.3 | 84.4 | 87.8 (inactive) | 120 (inactive)
15 | O=C(C=Cc1ccc(O)c(O)c1)OC1CC(O)(C(=O)O)CC(O)C1O (configuration not stated) [Chlorogenic acid] | 100 | 98.2 | 103 (inactive) | 100 (inactive)
16 | CCCCOc1cc(CC2CNC(=O)N2)ccc1OC (configuration not stated) | 101 | 110 | 85.3 (inactive) | 86.2 (inactive)
17 | NC(=O)Nc1sc(-c2ccc(F)cc2)cc1C(N)=O [IKK-2 Inhibitor IV] | 80.1 | 103 | 95.8 (inactive) | 186 (active)
18 | O=C(Nc1cccc(C(=O)Nc2ccc(S(=O)(=O)[O-])c3cc(S(=O)(=O)[O-])cc(S(=O)(=O)[O-])c23)c1)Nc1cccc(C(=O)Nc2ccc(S(=O)(=O)[O-])c3cc(S(=O)(=O)[O-])cc(S(=O)(=O)[O-])c23)c1.[Na+].[Na+].[Na+].[Na+].[Na+].[Na+] | 102 | 110 | 93.4 (inactive) | 96 (inactive)
19 | Cc1ccc([N+](=O)[O-])cc1S(=O)(=O)N(C)N=Cc1cnc2ccc(Br)cn12 | 52 | 11.6 | 111 (inactive) | 104 (inactive)
20 | Nc1ccc(S(=O)(=O)Nc2ncccn2)cc1 [Sulfadiazine] | 101 | 108 | 95.6 (inactive) | 96.7 (inactive)
21 | Cn1c2ccccc2c2c3c(c4c5ccccc5n(CCC#N)c4c21)CNC3=O | 94.3 | 30.5 | 90.7 (inactive) | 99.5 (inactive)
22 | CC(C)NCC(O)c1ccc(O)c(O)c1.Cl (racemic) | 104 | 94 | 97.4 (inactive) | 99 (inactive)
23 | Cc1cn(C2CC(N=[N+]=[N-])C(CO)O2)c(=O)[nH]c1=O (configuration not stated) [3'-Azido-3'-deoxythymidine] | 104.8 ± 0.49 | 101 ± 7.6 | 96.8 (inactive) | 97.8 (inactive)
24 | CN(C)CCC(c1ccc(Br)cc1)c1ccccn1.O=C(O)C=CC(=O)O (single isomer, unassigned; (+)) [(+)-Brompheniramine maleate] | 96.5 | 79.5 | 113 (inactive) | 102 (inactive)

Row | SMILES | cell number (HCC1569 [1]) | cell number (TDF [2]) | H1.0 immunofluorescence intensity (TDF [3]) | H1.0 immunofluorescence intensity (HCC1569 [4])
25 | CC(NC(=O)C(C#N)=Cc1ccc(O)c(O)c1)c1ccccc1 (configuration not stated) [Tyrphostin AG 527] | 91.2 | 89.2 | 87.7 (inactive) | 107 (inactive)
26 | C=CC1(C)CC(=O)C2(O)C(C)(O1)C(OC(C)=O)C(O)C1C(C)(C)CCC(O)C12C (configuration not stated) [Forskolin] | 89.77 ± 0.53 | 105 ± 3.9 | 88.8 (inactive) | 96.6 (inactive)
27 | CCOC(=O)C=Cc1ccc(O)c(OC)c1 [Ferulic acid ethylester] | 98.3 | 95.4 | 90.2 (inactive) | 93.6 (inactive)
28 | CNCCC(Oc1ccccc1OC)c1ccccc1.Cl (configuration not stated) [Nisoxetine hydrochloride] | 98.6 | 111 | 99.4 (inactive) | 101 (inactive)
29 | O=C1NC(=O)c2c1c(-c1ccccc1)cc1[nH]c3ccc(O)cc3c21 | 59.9 | 51.1 | 101 (inactive) | 91.4 (inactive)
30 | CNCCC(Oc1ccc(C(F)(F)F)cc1)c1ccccc1 (configuration not stated) [Fluoxetine] | 99.3 | 94.1 | 100 (inactive) | 135 (inactive)
31 | COC(C(=O)C(O)C(C)O)C1Cc2cc3cc(OC4CC(OC5CC(O)C(O)C(C)O5)C(O)C(C)O4)c(C)c(O)c3c(O)c2C(=O)C1OC1CC(OC2CC(OC3CC(C)(O)C(O)C(C)O3)C(O)C(C)O2)C(O)C(C)O1 (configuration not stated) [Mithramycin A] | 68.7 | 29.9 | 109 (inactive) | 112 (inactive)
32 | Cc1cc2nc(NCCCO)n(CC(=O)c3cc(C(C)(C)C)c(O)c(C(C)(C)C)c3)c2cc1C | 67.9 | 78.5 | 97.1 (inactive) | 173 (active)
33 | Cc1cccc(-c2[nH]c(C(C)(C)C)nc2-c2ccc3c(c2)OCO3)n1.Cl [TGF-b RI Inhibitor III] | 96.3 | 84 | 97.7 (inactive) | 122 (inactive)
34 | Cn1cnc2c1c(=O)[nH]c(=O)n2C [Theobromine] | 104 ± 3 | 99 ± 6.1 | 96.4 (inactive) | 95.9 (inactive)
35 | COc1cc(=O)n(C)c2c(OCC(O)C(C)(C)O)cccc12 (configuration not stated) [Foliosidine] | 103 | 112 | 93.5 (inactive) | 93.7 (inactive)
36 | NC(N)=NCCC[C@H](N)C(=O)O [L-Arginine] | 102 | 107 | 93.7 (inactive) | 98.6 (inactive)
37 | CC1CCC2C(C)(CO)C(O)CCC2(C)C12CCC(CO)(CCO)O2 (configuration not stated) [Lagochiline] | 98.2 | 99.8 | 97 (inactive) | 100 (inactive)
38 | NC(C(=O)O)C(O)C(=O)O (racemic) [DL-threo-beta-hydroxyaspartic acid] | 101 | 110 | 96.7 (inactive) | 95.9 (inactive)
39 | Cn1cc(-c2ccc3nnc(C(F)(F)c4ccc5ncccc5c4)n3n2)cn1 | 102 | 96 | 96.1 (inactive) | 101 (inactive)
40 | O=C(NOCC1CC1)c1ccc(F)c(F)c1Nc1ccc(I)cc1Cl | 77.6 | 71 | 93.3 (inactive) | 116 (inactive)
41 | Cc1ccc(=O)n(-c2ccccc2)c1 [Pirfenidone] | 102 | 103 | 90.3 (inactive) | 92.5 (inactive)
42 | CCCOC(=O)c1c(-c2ccccc2)nc(CC)c(C(=O)SCC)c1CCC | 102 | 90.7 | 93.7 (inactive) | 96.3 (inactive)
43 | Cc1ccc(NC2=CC(=O)c3sc(C)nc3C2=O)cc1 | 27.9 | 14.5 | 122 (active) | 104 (inactive)
44 | COc1ccc2cc1Oc1ccc(cc1)CC1c3cc(c(OC)cc3CCN1C)Oc1c(OC)c(OC)c(OC)c3c1C(C2)N(C)CC3 (configuration not stated) [Hernandezine] | 93.5 | 93 | 106 (inactive) | 110 (inactive)
45 | Br.CCSC(=N)N [S-Ethylisothiourea hydrobromide] | 102 | 109 | 97.1 (inactive) | 88 (inactive)
46 | CCCNCC(O)COc1ccccc1C(=O)CCc1ccccc1 (configuration not stated) [Propafenone] | 103 | 101 | 92.6 (inactive) | 103 (inactive)
47 | CCCCCCCCCCCCCC=CC(O)C(CO)NC(=O)CCCCCCCCCCCCCCC (configuration not stated) [C16 Ceramide] | 96.6 | 95.3 | 102 (inactive) | 97.5 (inactive)
48 | CCNC(=O)C1OC(n2cnc3c(N)nc(NCCc4ccc(CCC(=O)O)cc4)nc32)C(O)C1O.Cl (configuration not stated) | 118 | 96 | 103 (inactive) | 102 (inactive)
